# Laboratory results reported in PubChem BioAssay (Tox21).
# “And” between values parts separate entries of the source, which are not always exact repeats. Identical values can stand only once. Records with an inconclusive call do not appear. Where a structure was tested more than once in an assay, its records may differ in their call. The source made the active and inactive calls. Calls come from the whole dose curve; as a rule, active = well fitted cell-killing curve with a large enough effect in the repeat runs; inconclusive = weak or mixed curves, or effect the other way; inactive = flat fitted curve, though single readings scatter.
# Assay: qHTS assay to identify small molecule antagonists of the androgen receptor (AR) signaling pathway using the MDA cell line in the presence of 0.5 nM R1881 - cell viability counter screen (AID 1259242); note: nearly all actives have a fitted effect of over 45% in size
# Settings: MDA-kb2 viability, CellTiter-Fluor protease fluorescence, 16 h; series mostly up to 92.4 µM; viability change, negative = cytotoxic: at the top concentration
# From the text: U.S. Tox21 Program National Center for Advancing Translational Sciences [NCATS] NIH Chemical Genomics Center [NCGC] U.S. Environmental Protection Agency [EPA] National Institutes of Environmental Health Sciences [NIEHS] National Toxicology Program [NTP] U.S. Food and Drug Administration [FDA] Tox21 Assay Overview: Androgen receptor (AR) is an important member of the nuclear receptor family. Its signaling plays a critical role in AR-dependent prostate cancer and other androgen related diseases. Considerable attention has been given in the past decades to develop methods to study and screen for the environmental chemicals that have the potential to interfere with metabolic homeostasis, reproduction, developmental and behavioral functions. Therefore AR binding assay for screening androgen antagonists can be used to identify potential endocrine disruptors. MDA-kb2 cells (from ATCC, deposited by Wilson et al.) were used to screen for AR inhibitors against Tox21 compound libraries. These cells are human breast carcinoma cells that were stably transfected with a luciferase reporter gene under control of the MMTV promoter that contains response elements for both androgen receptor (AR) and glucocorticoid receptor (GR). The current screening for identification of AR inhibitors against Tox21 libraries used lower concentration of (0.5 nM) R1881 as a stimulator. The cytotoxicity of the Tox21 compound libraries against MDA-kb2 cell line was tested by measuring live-cell protease activity using CellTiter-Fluor assay in the same wells.
# Tox21 Assay Protocol Summary: MDA-kb2 cells (cells cultured without CO2) were dispensed at 3,000 cells/well in 4 uL of culture medium into white wall/solid-bottom 1536-well plates (Corning Life Sciences, Corning, NY) using a Multidrop Combi (ThermoFisher Scientific, Waltham, MA) dispenser. After the assay plates were incubated at a 37C and 0% CO2 for 5 hr, 23 nL of compounds dissolved in DMSO, positive controls or DMSO only was transferred to the assay plate by a Pintool station (Kalypsys, San Diego, CA). The transfer of compounds was followed by the addition of 1 uL of 0.5 nM (final concentration) agonist (R1881)/culture medium using a Flying Reagent Dispenser (FRD, Aurora Discovery, San Diego, CA). The plates were incubated at 37C and 0% CO2 for 16 hr. For cytotoxicity assay, 1 uL of CellTiter-Fluor reagent (Promega Corporation, Madison, WI) was added to each well using the FRD and after 30 min incubation at 37C and 0% CO2, The fluorescence intensity was measured using ViewLux plate reader (PerkinElmer, Shelton, CT).
# % is set by controls: 0 for no effect and ±100 for the full control effect; potency is the fitted concentration of half-maximal effect.
SMILES,Potency,"viability change, negative = cytotoxic"
NNCCc1ccccc1,inactive,
CC(COc1ccccc1)N(CCCl)Cc1ccccc1 (stereo not given),55 µM (active) and inactive,
CCCCCCCCCCCCCC[P+](CCCC)(CCCC)CCCC,27.1 µM (active) and 21.7 µM (active),
COc1nc(C)nc(Cl)c1NC1=NCCN1,,-0.441% [at 42.5 µM] (inactive)
[Cl][In]([Cl])[Cl],inactive,
O=C(O)CCc1ccccc1,,4.56% (inactive)
O=C(O)c1cn(-c2ccc(F)cc2)c2cc(N3CCNCC3)c(F)cc2c1=O,inactive,
Cc1ccnc2c1NC(=O)c1cccnc1N2C1CC1,inactive,
CC(=O)OCC1=C(C(=O)O)N2C(=O)[C@@H](NC(=O)Cc3cccs3)[C@H]2SC1,,-1.99% [at 42.5 µM] (inactive)
CCCCN(CCO)CCCC,,3.02% (inactive)
CC(C)CCOCc1ccccc1,,-0.206% (inactive)
CCc1cc(C(C)(C)C)c(O)c(C(C)(C)C)c1,inactive,
CCCNC(C)C(=O)Nc1ccccc1C (stereo not given),,4.56% [at 42.5 µM] (inactive)
CCCCCCCCCCCC[N+](C)(C)C,inactive and 24.3 µM (active),
CN(C)c1ccc2nc3ccc(=[N+](C)C)cc-3sc2c1,6.11 µM (active) and 1.88 µM (active),
CC(=O)CC(=O)Nc1ccc2[nH]c(=O)[nH]c2c1,,1.45% (inactive)
O=C(O)c1cc(Cl)cc(Cl)c1,,1.97% (inactive)
Cc1ccc(-c2cc(C(F)(F)F)nn2-c2ccc(S(N)(=O)=O)cc2)cc1,inactive,
COC(=O)[C@H]1[C@H]2C[C@@H]3c4[nH]c5cc(OC)ccc5c4CCN3C[C@H]2C[C@@H](OC(=O)c2cc(OC)c(OC)c(OC)c2)[C@@H]1OC,,3.48% [at 42.5 µM] (inactive)
O=C1Nc2ccccc2C1(c1ccc(O)cc1)c1ccc(O)cc1,inactive,

SMILES,Potency,"viability change, negative = cytotoxic"
CC1COc2c(N3CCN(C)CC3)c(F)cc3c(=O)c(C(=O)O)cn1c23 (stereo not given),,1.7% [at 42.5 µM] (inactive)
CC1=C(C=O)C(C)(C)CC=C1,,3.64% (inactive)
c1cc(C(c2ccc(OCC3CO3)cc2)C(c2ccc(OCC3CO3)cc2)c2ccc(OCC3CO3)cc2)ccc1OCC1CO1 (stereo not given),inactive,
CCN(CC)c1ccc2c(C)cc(=O)oc2c1,inactive,
c1ccc2c(c1)CCCC2C1=NCCN1 (stereo not given),,-0.0462% [at 42.5 µM] (inactive)
OCCOCCN1CCN(C(c2ccccc2)c2ccc(Cl)cc2)CC1 (stereo not given),,3.14% [at 42.5 µM] (inactive)
O=C(O)Cn1cnnn1,,-1.87% [at 42.5 µM] (inactive)
Oc1c(Cl)cc(Cl)c(Cl)c1Cc1c(O)c(Cl)cc(Cl)c1Cl,8.41 µM (active),
CC[C@]1(O)C[C@@H]2CN(CCc3c([nH]c4ccccc34)[C@@](C(=O)OC)(c3cc4c(cc3OC)N(C)[C@H]3[C@@](O)(C(=O)OC)[C@H](OC(C)=O)[C@]5(CC)C=CCN6CC[C@]43[C@@H]65)C2)C1,inactive,
Cc1cccc([N+](=O)[O-])c1C(=O)O,,2.59% (inactive)
C1COC(NC(C2CC2)C2CC2)=N1,,-0.96% [at 42.5 µM] (inactive)
CCCOC(=O)c1cc(O)c(O)c(O)c1,inactive,
CN(C)c1ccc(C(=C2C=CC(=[N+](C)C)C=C2)c2ccccc2)cc1,27.3 µM (active) and 2.98 µM (active),
CCn1c2ccccc2c2cc(N)ccc21,inactive,
CCCCOCCOC(=O)c1ccccc1C(=O)OCCOCCCC,inactive,
CCN(CC)C(=O)Nc1ccc(OCC(O)CNC(C)(C)C)c(C(C)=O)c1 (stereo not given),,4.32% [at 42.5 µM] (inactive)
C#CC(C)(CC)OC(=O)c1ccccc1C(=O)O (stereo not given),,-0.359% [at 42.5 µM] (inactive)
CCOC(=O)C(C)C(C)=O (stereo not given),,-4.85% (inactive)
NCCCCCC(=O)O,,10.9% [at 42.5 µM] (inactive)
CO[Si](OC)(OC)c1ccccc1,,-1.24% (inactive)
